ugtP null kill = growth inhibition of S. aureus ugtP deletion strain; S. aureus RN4220 ugtP deletion, OD600 growth, 16 h; growth inhibition, % (test concentration not listed); hit rate 0.54% among 330,000; in the data active = growth inhibition above about 68%;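 note: plate controls were untreated wells for no effect and antibiotic for full effect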
RN4220 kill = kills Staphylococcus aureus RN4220 | S. aureus RN4220 growth, OD600, 16 h | inhibition, % (no concentration beside the values) | hit rate 0.33% among 330,000; in the data active = inhibition above about 85%;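 note: plate controls were untreated cells for no effect and reference antibiotic for full effect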
BH1578 lux ind = inducers of Vibrio cholerae quorum light production without autoinducers; V. cholerae BH1578 lux reporter, luminescence, 6 h; activation, % at 18.7 µM; hit rate 0.16% among 350,000; AID 588436; in the data active = activation mostly above about 9.7%, no sharp cut-off
CCHFV vOTU inh = blocks the CCHF virus ovarian tumor domain protease; CCHFV vOTU protease, Pep-AMC fluorescence; inhibition, % at 11.5 µM; hit rate 0.55% among 370,000; AID 651958; in the data active = inhibition above about 30%; note: 0% = vehicle wells with enzyme and 100% = no enzyme wells
PfHsp40 yeast = compounds rescuing yeast from Plasmodium falciparum HSP40 toxicity | S. cerevisiae expressing PfHsp40, growth rescue, ATP luminescence | growth rescue, % at 12.5 µM | hit rate 0.68% among 340,000 | AID 504582; in the data active = growth rescue above about 28%, passing the limit was not always enough;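 note: yeast W303a lacking pdr1 and pdr3 grown in galactose medium; growth measured after three days at 30 °C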
Mtb hypoxia rep = Mtb hypoxia fluorescent reporter inhibition; M. tuberculosis hypoxia-regulated fluorescent reporter, fluorescence; fluorescence inhibition, % (no concentration beside the values); hit rate 0.1% among 300,000; AID 1159583; in the data active = fluorescence inhibition mostly above about 23%, no sharp cut-off; inactive = mostly below about 17%
Starred values were filed as active, the others as inactive. Compounds with a hit are over-represented: about 1.7% of the library has one in this group of screens.

`Oc1ccccc1C1SC(c2ccccc2O)SC(c2ccccc2O)S1` (stereo not given) gave ugtP null kill 100*, RN4220 kill 100*, BH1578 lux ind -7, CCHFV vOTU inh 20, PfHsp40 yeast 32* and Mtb hypoxia rep 17.
For CCOc1cccc(/C=C/c2ccc3cccc(O)c3n2)c1OC the results were BH1578 lux ind -2, CCHFV vOTU inh -6 and PfHsp40 yeast 168*.
Screening CCCC(=O)NC(c1cccs1)c1cc([N+](=O)[O-])c2cccnc2c1O (stereo not given) returned ugtP null kill 91*, RN4220 kill 80, BH1578 lux ind 0, CCHFV vOTU inh 22, PfHsp40 yeast 0 and Mtb hypoxia rep 15.
Screening NC(=O)c1cc2ccccc2oc1=NNC(=O)c1cccs1 returned ugtP null kill -10, RN4220 kill 3 and Mtb hypoxia rep 10.
`O=c1[nH]c(=O)n(C2OC(CO)C(O)C2O)cc1F` (stereo not given) gave BH1578 lux ind inactive and PfHsp40 yeast 203*.
O=C1c2c(O)cccc2C(C2OC(CO)[C@@H](O)[C@H](O)[C@H]2O)c2cc(CO)cc(O)c21 (stereo not given in full) was read as ugtP null kill -5, RN4220 kill -7, BH1578 lux ind 0, CCHFV vOTU inh 3, PfHsp40 yeast 0 and Mtb hypoxia rep 5.
For O=C(c1cnn2c(C(F)(F)F)cc(-c3ccccc3)nc12)N1CCCCC1c1cccnc1 (stereo not given) the results were ugtP null kill -1, RN4220 kill -2, BH1578 lux ind inactive, CCHFV vOTU inh -7, PfHsp40 yeast 1 and Mtb hypoxia rep -11.
For COc1cc(C=NO)cc(Br)c1OCC(=O)NCc1ccccc1 the results were ugtP null kill 16, RN4220 kill 9 and Mtb hypoxia rep 12.
CCN(CC)c1ccc(N)cc1 was read as BH1578 lux ind 0 and PfHsp40 yeast -1.
`COc1ccccc1/C=C/C=NNC(=O)c1ccc(=O)n(C)c1` gave ugtP null kill 0, RN4220 kill 0 and Mtb hypoxia rep 3.
Screening COc1cc(C=Nn2c(C3CCCCC3)n[nH]c2=S)cc(OC)c1O returned ugtP null kill 2, RN4220 kill 1 and Mtb hypoxia rep 7.
Screening CC(COc1ccccc1)=NNC(=O)c1nnn(-c2nonc2N)c1CSc1ccccc1 returned ugtP null kill 1, RN4220 kill 4 and Mtb hypoxia rep 8.
For C[n+]1c2n(c3ccccc31)N=C(c1cc(C(C)(C)C)c(O)c(C(C)(C)C)c1)CS2 the results were ugtP null kill 98*, RN4220 kill 99*, BH1578 lux ind inactive, CCHFV vOTU inh 13 and PfHsp40 yeast inconclusive.
Cc1cc[n+](-c2[nH]c(=O)sc2C=N/N=C(\[O-])c2ccccc2)cc1 was read as ugtP null kill 1, RN4220 kill 2 and Mtb hypoxia rep 5.
Screening COc1ccccc1-c1cn[nH]c1-c1ccc(OCc2ccccc2)cc1O returned BH1578 lux ind 0, CCHFV vOTU inh 6 and PfHsp40 yeast 214*.
Oc1c(Br)cc(Br)c2cccnc12 was read as BH1578 lux ind 1, CCHFV vOTU inh 3 and PfHsp40 yeast 148*.
For Clc1ccc2c(NN=Cc3cccc(Br)c3)ccnc2c1 the results were ugtP null kill 101*, RN4220 kill 101* and Mtb hypoxia rep 1.
Cc1nnc(SCC2=C(C(=O)O)N3C(=O)C(NC(=O)c4cc(F)c(F)cc4Cl)C3SC2)s1 (stereo not given) was read as ugtP null kill 100*, RN4220 kill 100*, BH1578 lux ind -1, CCHFV vOTU inh 3, PfHsp40 yeast -2 and Mtb hypoxia rep 11.
O=[N+]([O-])c1ccc(Cl)cc1Sc1nc2ccccc2o1 was read as ugtP null kill 21, RN4220 kill 23, BH1578 lux ind inactive, CCHFV vOTU inh 10, PfHsp40 yeast 165* and Mtb hypoxia rep 1.
For N/C(Cc1ccc(Cl)cc1Cl)=N\OC(=O)c1ccc(Br)o1 the results were ugtP null kill 4, RN4220 kill 7, BH1578 lux ind inactive, CCHFV vOTU inh -1, PfHsp40 yeast 572* and Mtb hypoxia rep 12.
`CCCCCCCn1c2c(c(=N)c3c1CCC3)CCCC2` gave ugtP null kill 99*, RN4220 kill 11, BH1578 lux ind 0, CCHFV vOTU inh 12 and PfHsp40 yeast -1.
For CCOc1ncccc1C(=O)N(C)CC(=O)Nc1ccc(C)cc1 the results were ugtP null kill 6, RN4220 kill 3, BH1578 lux ind 0, CCHFV vOTU inh -3 and PfHsp40 yeast -2.
`c1ccc(CC2CCN(Cc3ccccn3)CC2)cc1` gave ugtP null kill 2, RN4220 kill 0, BH1578 lux ind inactive, CCHFV vOTU inh 9, PfHsp40 yeast 50* and Mtb hypoxia rep 17.
For CCOc1ccc(-c2[nH]ncc2-c2ccccc2)c(O)c1 the results were ugtP null kill 3, RN4220 kill -7, BH1578 lux ind 0, CCHFV vOTU inh 14, PfHsp40 yeast -1 and Mtb hypoxia rep 4.
Screening CC(CC(=O)Nc1ccc(N(C)C)cc1)=NNC(=O)c1ccncc1 returned ugtP null kill 1 and RN4220 kill 7.
For Cc1ccc(S(=O)(=O)Oc2ccc(C=NNC(=O)c3c(Cl)cnn3C)cc2)cc1 the results were ugtP null kill -2, RN4220 kill 4 and Mtb hypoxia rep 5.
Nc1ncnc2c1ncn2[C@@H]1O[C@H](CNC(=O)[C@@H](N)C2CCCCC2)[C@@H](O)[C@H]1O was read as ugtP null kill 2, RN4220 kill 1, BH1578 lux ind -2, CCHFV vOTU inh 5, PfHsp40 yeast 73* and Mtb hypoxia rep -15.
For COc1ccc(C(=O)Nc2ccc3ccccc3c2)c(OC)c1 the results were ugtP null kill 21, RN4220 kill -3, BH1578 lux ind inactive, CCHFV vOTU inh -2, PfHsp40 yeast 60* and Mtb hypoxia rep 10.
Cc1ccc(-c2cc(C(=O)NN=Cc3c[nH]c4ccccc34)n[nH]2)o1 was read as ugtP null kill -16, RN4220 kill 1 and Mtb hypoxia rep 13.
Screening COc1ccccc1C(=O)Nc1ccc2c3c(cccc13)CC2 returned ugtP null kill 7, RN4220 kill 5, BH1578 lux ind 0, CCHFV vOTU inh -9, PfHsp40 yeast -2 and Mtb hypoxia rep 9.
Screening CN(C)c1nc(-c2ccccc2)c2cnn(Cc3ccccc3)c2n1 returned ugtP null kill 89*, RN4220 kill -7, BH1578 lux ind -2, CCHFV vOTU inh -20, PfHsp40 yeast 2 and Mtb hypoxia rep 4.
